Shown are actives, neighbours in structure and some others; about 2.3% of the full set was active somewhere.
TDP-43 yeast inh – inhibitors of TDP-43 toxicity in yeast; TDP-43 expressing yeast growth rescue, BacTiter-Glo, 24 h; Potency, µM (series often up to 46.1 µM), for inactives: at the top dose growth rescue (activation), actives largely listed as activators; 410,000 compounds, 1.8% hits; note: potency is the fitted concentration of half-maximal effect; % of control where 0% means no effect; nearly all actives have a fitted effect of over 50% in size
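Galactose-induced TDP-43 yeast, OD600=0.02, compound pinned; 24 hr, 30 deg C; BacTiter-Glo luminescence for growth. Inhibitors of TDP-43 toxicity read as activators.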
FUS yeast rescue – suppressors of FUS proteinopathy in yeast | S. cerevisiae FUS-expressing, growth rescue, OD600, 24 h | Potency, µM (highest dose often 76.6 µM), usual class: activators | 390,000 compounds, 0.24% hits | AID 1347120;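 note: potency is the fitted concentration of half-maximal effect; plate controls were DMSO vehicle for no effect and reference control for full effect; nearly all actives have a fitted effect of over 55% in size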
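Absorbance at 600 nm, taken 24hr after compound addition, measured rescue of FUS-yeast growth at 30C. Induction used 2% galactose with seeding at OD 0.005. Controls: CP55940 from 92uM final, DMSO only.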
Abeta yeast res – compounds reversing amyloid beta toxicity in yeast; Potency, µM (highest dose often 46.1 µM), actives largely listed as activators; yeast expressing A-beta42, growth rescue, OD600, 48 h; response scale: 0% DMSO, 100% iron-clioquinol control; 410,000 compounds, 0.063% hits; AID 1347071; note: potency is the fitted concentration of half-maximal effect; nearly all actives have a fitted effect of over 55% in size
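Yeast growth medium received pinned compounds, then yeast cells expressing toxic A-beta were added; plates incubated at 30 C for 48 hr. Growth read as absorbance at 600 nm, normalized to DMSO and equimolar FeCl3 plus clioquinol controls.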
Akt phos inh – inhibitors of Akt phosphorylation; Neuro2A IGF-stimulated pAkt S473 HTRF, 20 min; hits give low values; 360,000 compounds, 0.32% hits; activity change, % for hits at 50 µM; in the data active = activity change below about -80%; inconclusive = mostly about -51% to -80%; note: % is set by controls: 0 for no effect and ±100 for the full control effect
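Neuro2A cells (4,500/well, DMEM with 0.5% FBS) were treated with compound at a single 50 µM final concentration, stimulated with 6 nM IGF for 20 min at 37 °C, and lysed. Phospho-Akt Ser473 was read by HTRF as 665/615 ratio ×10^4.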
aSyn yeast inh – rescues yeast growth from alpha-synuclein toxicity; Yeast expressing alpha-synuclein, growth rescue, BacTiter-Glo, 24 h; Potency, µM (doses to about 46.1 µM), for inactives: at the top dose growth rescue (activation), most hits filed as activators; 370,000 compounds, 0.14% hits; note: potency is the fitted concentration of half-maximal effect; % of control where 0% means no effect; nearly all actives have a fitted effect of over 65% in size
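Screening used galactose-induced yeast with toxic alpha-synuclein levels, exposed to compound for 24 hr at 30 deg C. Cell growth, read with BacTiter-Glo luminescence, gave the measured signal.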
An asterisk follows results filed as active; i = inactive; ? = inconclusive; . = not tested or not shown; [ ] = dose if it differs, or a comment. Unless noted, calls come from the whole dose curve; as a rule, active = well fitted curve in the direction sought with a large enough effect; inconclusive = small, poorly fitted or top-dose-only effect, or another doubt; inactive = no such curve, though single readings can be large; an effect the other way counts as inactive or inconclusive.

SMILES	TDP-43 yeast inh	FUS yeast rescue	Abeta yeast res	Akt phos inh	aSyn yeast inh
CN1CCN(c2ccc(-c3nc(-c4ccccc4)no3)cc2[N+](=O)[O-])CC1	-57.8%	i	i	.	.
Cn1c(=O)c(-c2ccccc2[N+](=O)[O-])c(Cl)c2ccccc21	15.8µM*	i	i	i	10.3%
CC(=O)N1c2ccc(S(=O)(=O)NCc3ccc(Cl)cc3)cc2CC1C (configuration not stated)	17.5%	i	i	.	.
CC1CCCCN1C(=S)NC(=O)c1ccco1 (configuration not stated)	18.9%	.	i	i	0.1%
O=C(NC1CCCC1)c1ccc2c(=O)n(Cc3ccccc3)c(SCc3ccccc3)nc2c1	-0.4%	i	i	.	.
Cc1ccc(C)c(S(=O)(=O)c2c(C)cc(C)nc2Cl)c1	11.2µM*	i	i	i	2.9%
CCc1c(C)nc2ncnn2c1NC1CCCc2ccccc21 (configuration not stated)	22.3%	i	12.6µM*	i	7.7%
COc1ccc(Cl)cc1NC(=O)CNCc1cccs1	8.1%	i	i	i	1.1%
O=C(Nc1ccc2c(c1)OCO2)C1CCCN(S(=O)(=O)c2cccs2)C1 (configuration not stated)	-23.9%	i	i	i	-5.9%
CC(C)C[C@H](NC(=O)c1nc[nH]c1C(=O)NC1CCN(C(=O)OC(C)(C)C)CC1)C(=O)OCc1ccccc1	8.1%	?	i	i	-0.3%
COc1cc(OC)cc(-c2nnc(SCC(=O)N3CCCc4ccccc43)o2)c1	?	i	i	-115.8%*	18.4%
CCCC(=O)Nc1cccc(NC(=O)c2ccc3c(c2)OCO3)c1	-1.1%	i	i	-114.8%*	9.9%
CC(C)(Oc1ccc(Cl)cc1)C(=O)Nc1ccc(-c2nc3ncccc3o2)cc1	23.0%	i	i	.	.
Cc1ccnc2nc(NC(=O)c3ccccc3Cl)nn12	8.9%	i	i	.	.
Cc1c(C(=O)NCc2ccc3c(c2)OCO3)oc2ccc(Br)cc12	-15.9%	i	i	i	-1.2%
Cc1ccc(-c2nc3cccnc3s2)cc1NS(=O)(=O)c1cccs1	11.2µM*	i	i	i	-13.0%
Cc1cc(NCc2ccccn2)n2ncc(-c3ccc(Cl)cc3)c2n1	13.4%[1.82 µM]	i	i	i	5.1%
Nc1ncnc(Oc2cccc(C(F)(F)F)c2)c1[N+](=O)[O-]	12.6µM*	i	i	i	-3.5%
O=C(COc1ccccc1)Nc1nc(-c2cccnc2)cs1	10µM*	?	i	i	-8.0%
Cc1ccc2oc(C(=O)NCc3ccc4c(c3)OCO4)c(C)c2c1	22.4µM*	i	i	i	-4.5%
CCc1ccc(CNC(=O)c2cc3c(C)nc4ccccc4c3o2)cc1	20µM*	?	i	i	26.3%
O=C(Nc1ccc(Cl)cc1)c1csc(COCCO)n1	19.9%	i	i	i	-4.8%
Cc1cc(NC(=O)Cn2c(=O)nc(-c3ccccc3F)c3cc(Cl)ccc32)ccc1Br	11.2%	i	i	.	.
COCCNc1nc2cc(-c3ccccc3OC)sc2c(=O)n1C	14.1µM*	i	i	i	0.8%
CCc1ccc(CNC(=O)c2ccc3c(Cl)c4c(nc3c2)CCCC4)cc1	?	i	i	.	.
SMILES	TDP-43 yeast inh	FUS yeast rescue	Abeta yeast res	Akt phos inh	aSyn yeast inh
COc1ccc(/C=N/NC(=S)SC)cc1OC	35.5µM*	i	?	i	-18.5%
COc1ccc(CNCc2ccccc2)cc1COc1ccc(NC(C)=O)cc1	.	.	.	.	0.0%
O=C(Cc1ccccc1)Nc1cccc(N2C(=O)C=CC2=O)c1	6.31µM*	.	i	i	2.2%
O=S(=O)(Nc1ccc(C(O)(C(F)(F)F)C(F)(F)F)cc1)c1ccc(Cl)c2nonc12	20µM*	i	i	i	-16.8%
CCn1c(SCC(=O)c2ccc(O)c(O)c2)nnc1-c1ccccc1	4.8%	i	i	i	-1.0%
CC1(C)CN(c2ccc(Br)cc2)C(=O)[C@H]1CC(=O)Nc1ccccc1	17.8µM*	i	i	i	11.7%

Screening data deposited in PubChem BioAssay by National Center for Advancing Translational Sciences (NCATS).
